Reference: PubChem BioAssay (NCATS)
“And” between values parts separate entries of the source, which are not always exact repeats. Equal values may be shown once. Results filed as inconclusive are left out. The source made the active and inactive calls. Unless noted, calls follow the shape of the dose curve; as a rule, active = well fitted cell-killing curve with a large enough effect; inconclusive = small, poorly fitted or top-dose-only effect; inactive = flat fitted curve, though single readings scatter.

Tests used:
[1] = Cell Viability - LYMP2-012 (AID 982);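 also: cellular ATP by luciferase luminescence where a drop means cytotoxicity; cells exposed to compound for one day before reading; 0% = DMSO only and full loss = 92 µM tetraoctylammonium bromide; nearly all actives have a fitted effect of over 55% in size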
[2] = Cell Viability - LYMP2-014 (AID 983);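 also: series mostly up to about 92 µM; plate controls were DMSO only for no effect and 92 µM tetraoctylammonium bromide for full effect; nearly all actives have a fitted effect of over 50% in size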
Procedure, shortened: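 Luminescent ATP signal (CellTiter-Glo, 30 min at room temperature) serves as the viability read-out after 24 hr compound exposure at 37 C. Cells were seeded at 2500 per well and settled 5 hr beforehand.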

[3] = Cell Viability - LYMP2-016 (AID 984);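 also: cells exposed to compound for 24 hours at 37 °C; % is scaled to controls: 0 for no effect and ±100 for the full control effect; nearly all actives have a fitted effect of over 55% in size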
Procedure, shortened: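 Human lymphoblastoid LYMP2-016 cells, 2500 per well, treated with compounds for 24 h at 37 C. Viability read as intracellular ATP by CellTiter-Glo luminescence after 30 min at room temperature; AC50 from Hill fits of concentration-response.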

[4] = Cell Viability - LYMP2-018 (AID 985);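 also: plate controls were DMSO only for no effect and tetraoctylammonium bromide at 92 µM for full effect; nearly all actives have a fitted effect of over 50% in size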
Procedure, shortened: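 Luminescent ATP signal (CellTiter-Glo, read after 30 min at room temperature) reports viable cells after 24 hr compound treatment at 37 C. Concentration-response data were fitted to the standard Hill equation for AC50.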

[5] = Cell Viability - LYMP2-020 (AID 986);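 also: series mostly up to about 92 µM; plate controls were DMSO only for no effect and tetraoctylammonium bromide at 92 µM for full effect; nearly all actives have a fitted effect of over 55% in size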
Procedure, shortened: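 Luminescent ATP signal (CellTiter-Glo, 30 min at room temperature) is the read-out after 24 h compound treatment of lymphoblastoid cells at 37 C. AC50 values come from Hill-equation fits across concentrations.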

[6] = Cell Viability - LYMP2-022 (AID 987);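 also: 0% = DMSO alone and full effect = tetraoctylammonium bromide at 92 µM; nearly all actives have a fitted effect of over 55% in size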
Procedure, shortened: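 qHTS: human lymphoblastoid cells 2500/well; 5 hr 37 C; cpd added; 24 hr 37 C; CellTiter-Glo, 30 min RT; luminescence. AC50 via Hill fit; tetraoctylammonium bromide positive ctrl.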

[7] = Cell Viability - LYMP2-024 (AID 988);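 also: plate controls were DMSO only for no effect and 92 µM tetraoctylammonium bromide for full effect; nearly all actives have a fitted effect of over 60% in size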
Procedure, shortened: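 Steps: seed 2500 cells/well, 5 hr 37 C; add compound, 24 hr 37 C; add CellTiter-Glo, 30 min room temperature; read luminescence. AC50 derived by Hill modelling of concentration-dependent ATP loss.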

[8] = Cell Viability - LYMP2-026 (AID 989); also: % is scaled to controls: 0 for no effect and ±100 for the full control effect; nearly all actives have a fitted effect of over 50% in size
Procedure, shortened: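 Luminescent ATP signal (CellTiter-Glo, 30 min room temperature) measures viable lymphoblastoid cells after 24 hr compound treatment at 37 C. Decreased ATP reflects acute toxicity; AC50 values come from Hill-equation modeling.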

[9] = Cell Viability - LYMP1-002 - Assay at 24 hr (AID 993); also: % is scaled to controls: 0 for no effect and ±100 for the full control effect
Procedure, shortened: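 Cells plated 2500/well, 5 hr 37 C; compounds added, 24 hr 37 C; CellTiter-Glo added, 30 min RT; luminescence read. Tetraoctylammonium bromide positive control. Hill-equation AC50.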

[10] = Cell Viability - LYMP1-002 - Assay at 40 hr (AID 994);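 also: 0% = DMSO only and full inhibition = 92 µM tetraoctylammonium bromide; nearly all actives have a fitted effect of over 60% in size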
Procedure, shortened: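 Luminescent ATP signal served as the viability readout, with decreases taken as toxicity. Cells were treated with compounds across a concentration range for 40 hours at 37 C, and AC50 values came from standard Hill modeling.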

[11] = target: Estrogen receptor (Homo sapiens) (UniProt P03372); experiment: qHTS assay for small molecule antagonists of estrogen receptor alpha signaling (AID 588513; active = well fitted curve in the direction sought with a large enough effect in the signal ratio, with a control signal flat, not every such curve was filed as active; the % refers to the signal ratio; also: % is scaled to controls: 0 for no effect and ±100 for the full control effect)
Chain of Estrogen receptor (Homo sapiens) (P03372 whole entry, looked up): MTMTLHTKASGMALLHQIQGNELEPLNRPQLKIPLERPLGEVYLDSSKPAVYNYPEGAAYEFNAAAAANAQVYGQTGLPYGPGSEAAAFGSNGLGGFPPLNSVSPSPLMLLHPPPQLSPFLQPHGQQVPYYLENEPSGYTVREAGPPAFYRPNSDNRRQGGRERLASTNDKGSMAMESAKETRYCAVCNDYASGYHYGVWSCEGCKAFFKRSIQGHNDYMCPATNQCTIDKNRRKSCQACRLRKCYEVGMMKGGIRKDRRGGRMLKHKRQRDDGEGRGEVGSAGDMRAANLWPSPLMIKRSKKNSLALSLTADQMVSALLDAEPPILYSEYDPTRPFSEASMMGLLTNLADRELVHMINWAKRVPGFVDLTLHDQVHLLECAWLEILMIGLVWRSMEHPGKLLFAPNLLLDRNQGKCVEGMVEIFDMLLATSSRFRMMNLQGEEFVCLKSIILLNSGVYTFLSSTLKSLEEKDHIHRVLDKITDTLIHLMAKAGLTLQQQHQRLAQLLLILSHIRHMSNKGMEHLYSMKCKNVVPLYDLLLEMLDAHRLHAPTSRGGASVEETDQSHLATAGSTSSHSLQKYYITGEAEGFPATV
Procedure, shortened: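 ER-alpha-UAS-bla GripTite HEK 293 cells in 2% charcoal/dextran-treated FBS medium; compounds titrated (1:2, duplicate), then stimulated with 0.5 nM 17-beta-estradiol for 18 h at 37C. CCF4 beta-lactamase fluorescence; Hill-fit IC50 and efficacy.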

[12] = target: Estrogen receptor (Homo sapiens) (UniProt P03372); experiment: qHTS assay for small molecule agonists of estrogen receptor alpha signaling (AID 588514; calls by dose curve;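 also: 0% = vehicle only and 100% = reference agonist; nearly all actives have a fitted effect of over 70% in size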)
Procedure, shortened: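 Cells were plated at 5000/well, incubated 4 hrs at 37 C, dosed with compound titration series, incubated 18 hrs at 37 C, loaded with CCF4 dye for 2 hrs at RT, then fluorescence was read.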

[13] = target: Bile acid receptor (Homo sapiens) (UniProt Q96RI1); experiment: qHTS assay for small molecule antagonists of farnesoid X receptor signaling (AID 588526; calls by dose curve; also: % is scaled to controls: 0 for no effect and ±100 for the full control effect)
Chain of Bile acid receptor (Homo sapiens) (Q96RI1 whole entry, looked up): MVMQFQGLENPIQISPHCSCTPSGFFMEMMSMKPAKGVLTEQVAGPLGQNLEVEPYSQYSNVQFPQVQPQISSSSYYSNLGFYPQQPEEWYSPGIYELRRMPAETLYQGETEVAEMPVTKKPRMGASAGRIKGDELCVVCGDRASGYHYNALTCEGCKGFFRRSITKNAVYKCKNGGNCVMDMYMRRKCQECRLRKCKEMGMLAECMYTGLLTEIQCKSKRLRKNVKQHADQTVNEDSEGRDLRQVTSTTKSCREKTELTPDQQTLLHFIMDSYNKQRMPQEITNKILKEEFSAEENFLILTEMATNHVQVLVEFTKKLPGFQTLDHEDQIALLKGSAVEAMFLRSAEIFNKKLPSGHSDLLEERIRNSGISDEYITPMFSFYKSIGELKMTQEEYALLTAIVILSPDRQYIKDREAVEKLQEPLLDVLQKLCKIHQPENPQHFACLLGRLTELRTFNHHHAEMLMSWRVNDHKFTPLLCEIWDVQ
Procedure, shortened: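 Beta-lactamase reporter antagonist mode: HEK293T FXR-UAS-bla cells, titrated compound, CDCA stimulation, 16 h 37 C, CCF4 dye 2 h RT. Data normalized to CDCA 50 uM and DMSO; Hill-fit IC50.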

[14] = target: Bile acid receptor (Homo sapiens) (UniProt Q96RI1); experiment: qHTS assay for small molecule agonists of farnesoid X receptor signaling (AID 588527; calls by dose curve;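 also: series mostly up to about 77 µM; 0% = vehicle basal and 100% = reference agonist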); conditions: HEK293T FXR-UAS-bla, beta-lactamase ratio, 16 h; stronger effect = higher value
Procedure, shortened: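 Quantitative HTS used FXR-UAS-bla HEK293T cells with 16 h compound incubation at 37 C. EC50 values came from concentration-response curves normalized to chenodeoxycholic acid.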

[15] = qHTS assay for small molecule antagonists of peroxisome proliferator-activated receptor delta signaling (AID 588535; active = well fitted inhibition curve with a large enough effect in the signal ratio, with a control signal flat, not every such curve was filed as active; the % refers to the signal ratio;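 as to max response: cells co-treated with a PPAR-delta agonist as stimulator during compound exposure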); conditions: HEK293T PPARd-UAS-bla, beta-lactamase FRET ratio, 18 h; 460 nm channel
Procedure, shortened: (§1)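 HEK293T PPAR-delta-UAS-bla cells, 4000/well, 2% charcoal/dextran FBS; 5 h 37 C; cpd titration; 18 h 37 C; CCF4 2 h RT; FI 460/530 nm; Hill fit → IC50, efficacy.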

[16] = target: Peroxisome proliferator-activated receptor delta (Homo sapiens) (UniProt Q03181); experiment: as above
Chain of Peroxisome proliferator-activated receptor delta (Homo sapiens) (Q03181 whole entry, looked up): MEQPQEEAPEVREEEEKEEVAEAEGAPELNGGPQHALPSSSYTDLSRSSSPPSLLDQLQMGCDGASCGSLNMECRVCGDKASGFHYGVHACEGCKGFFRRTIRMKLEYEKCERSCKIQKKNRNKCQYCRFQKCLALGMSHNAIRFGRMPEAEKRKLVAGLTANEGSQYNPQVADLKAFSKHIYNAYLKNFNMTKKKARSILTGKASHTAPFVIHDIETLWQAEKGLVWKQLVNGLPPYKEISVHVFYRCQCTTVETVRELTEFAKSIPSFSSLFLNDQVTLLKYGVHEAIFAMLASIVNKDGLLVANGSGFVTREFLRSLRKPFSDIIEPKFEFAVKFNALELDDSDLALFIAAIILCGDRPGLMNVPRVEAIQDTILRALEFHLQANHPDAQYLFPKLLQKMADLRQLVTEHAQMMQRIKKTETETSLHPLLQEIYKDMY
Procedure, shortened: as §1

[17] = target: Peroxisome proliferator-activated receptor gamma (Homo sapiens) (UniProt P37231); experiment: qHTS assay for small molecule agonists of peroxisome proliferator-activated receptor gamma signaling (AID 588536; active = well fitted curve in the direction sought with a large enough effect in the signal ratio, with a control signal flat, not every such curve was filed as active; the % refers to the signal ratio;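 also: 0% = DMSO basal wells and 100% = rosiglitazone at 2 µM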)
Chain of Peroxisome proliferator-activated receptor gamma (Homo sapiens) (P37231 whole entry, looked up): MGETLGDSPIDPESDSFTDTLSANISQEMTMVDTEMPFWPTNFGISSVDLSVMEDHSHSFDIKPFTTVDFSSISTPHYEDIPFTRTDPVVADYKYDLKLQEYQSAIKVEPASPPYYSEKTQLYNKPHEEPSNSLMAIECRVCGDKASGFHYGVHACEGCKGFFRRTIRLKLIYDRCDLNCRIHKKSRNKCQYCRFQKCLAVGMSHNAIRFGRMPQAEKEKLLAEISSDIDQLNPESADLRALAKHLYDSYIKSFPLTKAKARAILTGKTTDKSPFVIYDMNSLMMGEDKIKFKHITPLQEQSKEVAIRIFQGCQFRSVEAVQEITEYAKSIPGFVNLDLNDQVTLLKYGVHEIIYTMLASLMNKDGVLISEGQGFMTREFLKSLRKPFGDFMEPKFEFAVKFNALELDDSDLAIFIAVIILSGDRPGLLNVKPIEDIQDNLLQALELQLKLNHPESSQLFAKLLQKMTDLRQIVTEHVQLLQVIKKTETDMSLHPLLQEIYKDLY
Procedure, shortened: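 HEK293 UAS-bla reporter line, 1% charcoal/dextran FBS; titration, 16 h, 37 C; CCF4 loading 2 h RT; fluorescence 460/530 nm. Normalized to rosiglitazone 2 uM = 100%, DMSO = 0%.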

[18] = qHTS assay for small molecule agonists of retinoid X receptor alpha signaling (AID 588544; calls by dose curve;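 as to activation: 0% = DMSO basal wells and 100% = reference agonist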); conditions: HEK293T RXRa-UAS-bla, beta-lactamase reporter, 18 h; 530 nm emission
[19] = target: Retinoic acid receptor RXR-alpha (Homo sapiens) (UniProt P19793); experiment: as above
Chain of Retinoic acid receptor RXR-alpha (Homo sapiens) (P19793 whole entry, looked up): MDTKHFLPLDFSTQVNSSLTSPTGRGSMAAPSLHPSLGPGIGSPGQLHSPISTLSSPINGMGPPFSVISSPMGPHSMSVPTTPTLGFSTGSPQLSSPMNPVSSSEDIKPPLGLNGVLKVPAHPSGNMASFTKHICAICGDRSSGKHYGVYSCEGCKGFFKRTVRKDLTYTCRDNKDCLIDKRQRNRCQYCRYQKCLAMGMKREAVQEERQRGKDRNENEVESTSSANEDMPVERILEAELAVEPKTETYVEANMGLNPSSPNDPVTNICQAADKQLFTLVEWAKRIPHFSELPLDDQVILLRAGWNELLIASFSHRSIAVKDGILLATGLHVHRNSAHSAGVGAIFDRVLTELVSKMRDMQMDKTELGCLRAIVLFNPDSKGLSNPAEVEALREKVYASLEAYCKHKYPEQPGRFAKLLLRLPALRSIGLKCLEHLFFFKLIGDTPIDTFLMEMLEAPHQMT

[20] = target: Thyroid hormone receptor beta (Homo sapiens) (UniProt P10828); experiment: qHTS assay for small molecule agonists of thyroid hormone receptor beta signaling (AID 588545; calls by dose curve;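 also: 0% = DMSO only and 100% = 10 nM T3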)
Chain of Thyroid hormone receptor beta (Homo sapiens) (P10828 whole entry, looked up): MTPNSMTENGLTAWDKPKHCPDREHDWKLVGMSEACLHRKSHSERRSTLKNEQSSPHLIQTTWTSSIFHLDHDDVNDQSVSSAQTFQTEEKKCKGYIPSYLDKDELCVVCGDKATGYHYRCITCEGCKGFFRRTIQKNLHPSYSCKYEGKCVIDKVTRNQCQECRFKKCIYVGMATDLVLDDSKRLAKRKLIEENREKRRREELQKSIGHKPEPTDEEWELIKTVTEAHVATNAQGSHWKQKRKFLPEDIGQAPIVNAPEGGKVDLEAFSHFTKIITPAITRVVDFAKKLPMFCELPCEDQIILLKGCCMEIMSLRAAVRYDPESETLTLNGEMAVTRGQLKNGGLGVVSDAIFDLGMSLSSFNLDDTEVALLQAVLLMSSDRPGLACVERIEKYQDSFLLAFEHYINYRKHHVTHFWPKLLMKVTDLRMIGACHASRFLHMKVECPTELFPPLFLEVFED
Procedure, shortened: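 TR-UAS-bla-GripTite HEK 293 cells in medium with 2% charcoal/dextran FBS, 0.1 mM NEAA and 1 mM sodium pyruvate were treated with titrated compounds for 18 hrs at 37 C. Beta-lactamase reporter was read with CCF4 dye (ex 405, em 460/530 nm); EC50 from Hill fits.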

[21] = qHTS assay for small molecule antagonists of retinoid X receptor alpha signaling (AID 588546; active = well fitted inhibition curve with a large enough effect in the signal ratio, with a control signal flat, not every such curve was filed as active; the % refers to the signal ratio;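 also: cells stimulated with 9-cis-retinoic acid as agonist; % is scaled to controls: 0 for no effect and ±100 for the full control effect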); conditions: HEK293T RXRa-UAS-bla, beta-lactamase ratio, antagonist mode; measured here: W530 green channel, cytotoxicity proxy
Procedure, shortened: (§2)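 Beta-lactamase reporter inhibition, read as CCF4 fluorescence ratio (ex 405, em 460/530 nm) after 2 h at RT. HEK293T UAS-bla cells, 2500/well, were stimulated with 9-cis-RA at 500 or 100 nM final alongside test compound for 18 h at 37 C.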

[22] = target: Retinoic acid receptor RXR-alpha (Homo sapiens) (UniProt P19793); experiment: as above; conditions: HEK293T RXRa-UAS-bla, beta-lactamase ratio, antagonist mode
Procedure, shortened: as §2

[23] = target: Thyroid hormone receptor beta (Homo sapiens) (UniProt P10828); experiment: qHTS assay for small molecule antagonists of thyroid hormone receptor beta signaling (AID 588547; active = well fitted inhibition curve with a large enough effect in the signal ratio, with a control signal flat, not every such curve was filed as active; the % refers to the signal ratio); conditions: TR-UAS-bla HEK293, beta-lactamase ratio, antagonist mode, 18 h
Procedure, shortened: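 Inhibition of T3-driven (0.4nM final) beta-lactamase reporter activity was measured over 0.59 nM to 92 uM compound after 18 h at 37 C. The cells were GripTite HEK293 TR-UAS-bla in charcoal/dextran-stripped serum, with CCF4 ratio read-out and IC50 from Hill fits.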

CCCOC(=O)c1ccccc1C(=O)OCCC
8.06% and -8.01%: max response [18]
2.17%: max response [15]
inactive: Potency [1] | Potency [2] | Potency [3] | Potency [4] | Potency [5] | Potency [6] | Potency [7] | Potency [8] | Potency [9] | Potency [10] | Potency [11] | Potency [12] | outcome [13] | activation [14] -0.825% and -0.41% | Potency [16] | outcome [17] | Potency [19] | outcome [20] | max response [22] -20.7% and -19.5% | activity change % (negative = inhibition) [23] 0.697% and -6.62%
3.93% and -2.34%: max response [21]
